Where “and” joins values, the source holds several entries; their conditions need not be identical. Equal values may be shown once. Inconclusive results are not listed. Where a structure was tested more than once in an assay, its records may differ in their call. Calls of active or inactive are those of the source. The calls were made as follows: active = hit-call score of the fitted dose curve at least 0.9, where 1 is the maximum; inconclusive = response in the unintended direction; inactive = score below 0.9.

Sequence of rat CYP2D2, Cyp2d26 (gene 25053) (P10634 whole entry, looked up): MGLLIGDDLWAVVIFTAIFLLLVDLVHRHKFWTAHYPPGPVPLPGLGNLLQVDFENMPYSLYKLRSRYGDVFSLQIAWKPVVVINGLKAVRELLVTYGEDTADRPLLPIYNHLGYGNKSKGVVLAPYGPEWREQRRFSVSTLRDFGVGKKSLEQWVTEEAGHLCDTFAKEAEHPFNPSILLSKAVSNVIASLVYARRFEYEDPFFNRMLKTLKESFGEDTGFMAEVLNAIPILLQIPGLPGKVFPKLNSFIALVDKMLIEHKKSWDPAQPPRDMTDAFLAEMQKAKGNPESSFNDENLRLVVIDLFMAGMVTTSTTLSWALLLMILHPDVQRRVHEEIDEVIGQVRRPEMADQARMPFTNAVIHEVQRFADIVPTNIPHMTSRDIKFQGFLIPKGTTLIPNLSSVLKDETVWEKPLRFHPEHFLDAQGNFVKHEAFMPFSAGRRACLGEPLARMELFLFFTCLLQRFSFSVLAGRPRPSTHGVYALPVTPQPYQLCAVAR

This assay has as its target rat CYP2D2, Cyp2d26 (gene 25053) (UniProt P10634). The assay can be described thus: NVS_ADME_rCYP2D2: NovaScreen (NVS) CYP450-related Enzyme Activity (ADME) Assay for rat CYP2D2 (AID 2283124). As for the experimental part:
NVS_ADME_rCYP2D2 is a biochemical, single-readout assay that uses extracted gene-proteins in a cell-free assay. Measurements were taken 0.75 hour after chemical dosing in a 96-well plate.NVS_ADME_rCYP2D2 is one of one assay component(s) measured or calculated from the NVS_ADME_rCYP2D2 assay. It is designed to make measurements of enzyme activity, a form of enzyme reporter, as detected with fluorescence intensity signals by Fluorescence technology.Data from the assay component NVS_ADME_rCYP2D2 was analyzed into 1 assay endpoint. This assay endpoint, NVS_ADME_rCYP2D2, was analyzed in the positive analysis fitting direction relative to Acetonitrile as the negative control and baseline of activity. Using a type of enzyme reporter, loss-of-signal activity can be used to understand changes in the enzymatic activity as they relate to the gene Cyp2d2. Furthermore, this assay endpoint can be referred to as a primary readout, because this assay has produced multiple assay endpoints where this one serves a enzymatic activity function. To generalize the intended target to other relatable targets, this assay endpoint is annotated to the cyp intended target family, where the subfamily is xenobiotic metabolism.
Binding assays used specific radioligands (tritiated, iodinated) with non-radioactive competitive displacement ligands in agonist or antagonist protocols (as indicated) and various reference compounds and inhibitors to titrate specific binding to receptors and transporters. Most enzyme assays (CYPs, kinases, phosphatases, proteases, HDACs) used recombinant protein and specific substrates (fluorescence mostly, some colorimetric and radioactive) and inhibitors, followed by a biochemical separation of substrate and product. All assays for the biochemical HTS were initially run in duplicate at a single concentration (10 uM for CYP450 assays and 25 uM for all others). Assay-chemical combinations meeting a pre-defined threshold (e.g., 30% inhibition and other criteria defined below) were then run in singleton concentration-response format with maximum concentration of 20 uM for CYPs and 50 uM for all others. Each assay was run with positive and negative controls, and concurrent controls on every plate. The follow-up (secondary) screen tested active chemical-pairs in concentration series, as well as a few additional assays not tested in the primary screen, some selected negative inactives, and several cases re-run in the concentration series for confirmatory purposes.
Turning to `CCOC(=O)CC(SP(=S)(OC)OC)C(=O)OCC` (configuration not stated), the AC50 (as a rule, the midpoint of the concentration-response curve, whichever way the signal moves) was 6.28 µM (active).

Regarding `COc1ccc(C(c2ccc(OC)cc2)C(Cl)(Cl)Cl)cc1`, the compound was called inactive.

For the compound `C#CCOS(=O)OC1CCCCC1Oc1ccc(C(C)(C)C)cc1` (configuration not stated), the AC50 is 10 µM (active).

`CCOC(=O)C(Cl)Cc1cc(-n2nc(C)n(C(F)F)c2=O)c(F)cc1Cl` (configuration not stated): the call was inactive.

As for `COC(=O)C(C)Oc1ccc(Oc2ccc(Cl)cc2Cl)cc1` (configuration not stated), the result was inactive; the AC50 was 7.38 µM (active) and 10 µM (active).

In the case of `CCCC1COC(Cn2cncn2)(c2ccc(Cl)cc2Cl)O1` (configuration not stated), the AC50 was 7.44 µM (active) and 7.78 µM (active).

For the compound `CCOP(=S)(OCC)SCn1c(=O)oc2cc(Cl)ccc21`, the AC50 is 2.07 µM (active).

`CCCN(CCC)c1c([N+](=O)[O-])cc(S(N)(=O)=O)cc1[N+](=O)[O-]`: the AC50 is 1.3 µM (active).

Take `OC(c1ccc(Cl)cc1)(c1cncnc1)c1ccccc1Cl` (configuration not stated): the AC50 was 6.92 µM (active).

`Cc1ccc(-c2c(Cl)nc(C#N)n2S(=O)(=O)N(C)C)cc1`: the AC50 is 4.31 µM (active).

`CC1COC(Cn2cncn2)(c2ccc(Oc3ccc(Cl)cc3)cc2Cl)O1` (configuration not stated): the half-maximal activity concentration (AC50) was 1.4 µM (active).

The values are drawn from PubChem BioAssay (EPA / NIEHS).
